# Measured values from PubChem BioAssay AID488857 (Sanford-Burnham Center for Chemical Genomics, 2010).
# Out of some 1,400 compounds screened, about 560 (40%) were called active. The set was probably picked from earlier hits. This is one part of the list. Unmarked numbers belong to inactive results.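 The calls were made as follows: active = mean inhibition over duplicate tests at 10 µM above 50%; inactive = the rest.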
# Test: ASC/caspase-1 reporter retest in S. cerevisiae at one dose, specificity check for NALP1 project (AID 488857)
# Conditions: S. cerevisiae ASC/Caspase-1, beta-galactosidase luminescence, 24 h; at 10 µM; stronger effect = higher value
row,Compound,inhibition
1,CCOc1cc(CNC2CCCC2)cc(Cl)c1OCc1ccc(F)cc1,60.9% (active)
2,O=C(CN1CCc2ccccc2C1)NCc1ccco1,36.3%
3,COc1cccc(C2c3c(-c4ccccc4O)n[nH]c3C(=O)N2Cc2ccco2)c1 (configuration not stated),47.1%
4,Cc1cccc2sc(N(CCCN(C)C)C(=O)CCS(=O)(=O)c3ccccc3)nc12,71.3% (active)
5,Cc1ccc(-n2nnnc2C(Cl)c2nnnn2-c2ccc(C)cc2)cc1,40.1%
6,COc1cc2nc(Cl)nc(N3CCN(C)CC3)c2cc1OC,30%
7,COc1ccccc1NS(=O)(=O)c1ccc(NC(=O)Cc2cccs2)cc1,33.9%
8,Cc1ccc2nc(Cl)c(C3CC(c4cccs4)=NN3C(=O)CCCC(=O)O)cc2c1 (configuration not stated),30.2%
9,COc1ccc(C(=O)Nc2ccc(S(=O)(=O)Nc3nccc(C)n3)cc2)cc1OC,35.9%
10,Cc1ccc(C(=O)Nc2ccc3nc(C)sc3c2)s1,87.8% (active)
11,O=C1c2cccc(O)c2C(=O)c2c(O)cccc21,59.5% (active)
12,C/C(=N\N(C)C)C1=C(O)c2ccccc2C1=O,32.5%
13,Cc1cc(N2C(=O)C=CC2=O)c([N+](=O)[O-])cc1C,3%
14,O=S(=O)(Nc1ccncc1Cl)c1ccccc1,25.1%
15,C(=C\c1nc(N2CCCCCC2)c2ccccc2n1)/c1ccccc1,85.2% (active)
16,O=C(c1ccc(F)cc1)c1cn(Cc2ccc(F)cc2)c2cc3c(cc2c1=O)OCCO3,44.1%
17,COc1ccc(NCc2ccc([N+](=O)[O-])s2)c(OC)c1,49%
18,C=C(C(=O)c1ccccc1)C(C)C(=C)C(=O)c1ccccc1,59.5% (active)
19,CC(C)c1ccc(N2C(=O)CC(Sc3ncn[nH]3)C2=O)cc1 (configuration not stated),58.9% (active)
20,Cc1cc(C)cc(C(=O)OCC(=O)NCCNC(=O)COC(=O)c2cc(C)cc(C)c2)c1,23.8%
21,COc1cc(Br)cc(C=Nc2cccc(C(F)(F)F)c2)c1O,30%
22,CN(C)CCCN(C(=O)CCOc1ccccc1)c1nc2c(F)cccc2s1,56% (active)
23,O=C(Nc1nc2c(c(=O)[nH]1)CCCC2)C1CC1,31.5%
24,COC(=O)c1cc(=O)n(-c2c(Cl)cc(C(F)(F)F)cc2Cl)[nH]1,34.8%
25,O=C(NC1CCCC1)c1ccc(CN2CCOCC2)cc1,45.1%
26,O=C(c1ccc(Br)s1)N1CCN(C/C=C/c2ccccc2)CC1,55.4% (active)
27,N=c1ccn(Cc2ccc(Cl)cc2Cl)cc1,38%
